HP1b binding inh: HP1-beta chromodomain-methylated histone interaction inhibition; actives 0.56% (n = 390,000); Potency, µM (series often up to 114 µM), inactives show at the top dose activity change, negative = inhibition, usual class: inhibitors; AlphaScreen HP1-beta / biotin-H3K9me3 peptide binding; P83916; note: potency is the fitted concentration of half-maximal effect; nearly all actives have a fitted effect of over 70% in size
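HP1-beta protein (50 nM final) preincubated 30 min at room temperature with biotinylated H3(1-18)K9me3 peptide (50 nM) in PBS pH 7.4, 0.01% Tween-20, then compound added for 30 min. AlphaScreen streptavidin donor/nickel chelate acceptor beads (10 ug/mL final), 30 min dark, luminescence read.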
G9a block: G9a (human) methyltransferase inhibition. Q96KQ7. G9a H3K9 monomethylation, AlphaScreen, 2 h. Potency, µM (series often up to 102 µM), without a hit: at the highest dose activity, negative = inhibition, most hits filed as inhibitors. actives 8.8% (n = 350,000); note: potency is the fitted concentration of half-maximal effect; % is set by controls: 0 for no effect and ±100 for the full control effect; nearly all actives have a fitted effect of over 75% in size
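Using a bead-based AlphaScreen, monomethylated H3K9 product from 2 h room-temperature reactions (G9a 20 nM, peptide 500 nM, SAM 20 uM) was detected with 0.5 ug/mL rabbit anti-H3K9me1 antibody.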
BAZ2B inh: inhibitors of human BAZ2B bromodomain; AlphaScreen BAZ2B-H3K14Ac peptide displacement; Q9UIF8; Potency, µM (highest dose often 114 µM), inactives show top-dose activity change, negative = inhibition, actives largely listed as inhibitors; actives 4.4% (n = 360,000); note: potency is the fitted concentration of half-maximal effect; % is set by controls: 0 for no effect and ±100 for the full control effect; nearly all actives have a fitted effect of over 60% in size
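Compounds, titrated to a top concentration of 110 uM, were incubated 30 min at room temperature with preformed BAZ2B/acetyl-K14 H3 peptide complex (50 nM each). Proximity signal was measured by AlphaScreen after 20 min with beads.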
PI5P4K alpha inh: PI5P4K alpha (human) kinase inhibition. max response, %. actives 1.2% (n = 330,000). PI5P4Kalpha enzyme, ADP-Glo luminescence, 60 min; active compounds read low; active = max response of -50% or lower; inconclusive = between -30% and -50%; inactive = -30% or higher; note: value at the top dose of about 77 µM; % is set by controls: 0 for no effect and ±100 for the full control effect
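ADP-Glo luminescence end-point after a 60 min room-temperature kinase reaction. PI5P4Kalpha and substrate in HEPES pH 7.4 buffer with EGTA, 0.1% CHAPS and 5% DMSO; ATP at 5 microM final.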
L3MBTL1 inh: inhibitors of human L3MBTL1 | Q9Y468 | AlphaScreen L3MBTL1–H3K9me1 peptide binding | Potency, µM (titrated, usually from 57.1 µM), without a hit: top-dose activity, negative = inhibition, usual class: inhibitors | actives 0.66% (n = 230,000) | AID 485360; note: potency is the fitted concentration of half-maximal effect; % is set by controls: 0 for no effect and ±100 for the full control effect; nearly all actives have a fitted effect of over 60% in size
Target sequence (Q9Y468 whole entry, looked up): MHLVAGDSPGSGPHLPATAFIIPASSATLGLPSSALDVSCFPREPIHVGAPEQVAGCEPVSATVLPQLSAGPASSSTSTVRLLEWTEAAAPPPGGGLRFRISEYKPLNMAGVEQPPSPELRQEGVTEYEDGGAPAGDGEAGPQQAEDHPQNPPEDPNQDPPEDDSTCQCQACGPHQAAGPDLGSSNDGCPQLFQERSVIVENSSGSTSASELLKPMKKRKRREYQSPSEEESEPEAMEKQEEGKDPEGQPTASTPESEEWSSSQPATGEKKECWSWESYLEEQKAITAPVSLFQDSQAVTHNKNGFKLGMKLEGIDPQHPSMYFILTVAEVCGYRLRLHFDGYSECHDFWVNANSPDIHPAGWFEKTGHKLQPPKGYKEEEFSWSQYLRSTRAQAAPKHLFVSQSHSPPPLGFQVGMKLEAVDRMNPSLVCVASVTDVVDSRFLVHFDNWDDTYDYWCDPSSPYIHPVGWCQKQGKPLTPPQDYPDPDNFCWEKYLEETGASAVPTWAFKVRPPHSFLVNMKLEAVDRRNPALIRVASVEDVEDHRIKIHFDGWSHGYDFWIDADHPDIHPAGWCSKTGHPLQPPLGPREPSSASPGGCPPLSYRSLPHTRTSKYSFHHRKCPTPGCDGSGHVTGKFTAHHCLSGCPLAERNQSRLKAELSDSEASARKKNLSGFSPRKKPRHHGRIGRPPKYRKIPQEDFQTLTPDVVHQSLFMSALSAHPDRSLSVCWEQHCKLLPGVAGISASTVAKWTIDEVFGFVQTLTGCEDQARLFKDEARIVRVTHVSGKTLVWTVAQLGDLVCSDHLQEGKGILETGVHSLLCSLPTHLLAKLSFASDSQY
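Read-out is AlphaScreen signal from streptavidin donor and nickel chelate acceptor beads (10 ug/mL final each) bridging L3MBTL1 (50 nM) and biotinylated K9-monomethylated H3(1-15) peptide (75 nM), after 30 min compound exposure at room temperature.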
JMJD2A Tudor inh: inhibitors of human JMJD2A Tudor domain. O75164. AlphaScreen JMJD2A-Tudor / H3K4me3 peptide binding. Potency, µM (top dose mostly 114 µM), for the others: at the top dose activity change, negative = inhibition, usual class: inhibitors. actives 4.4% (n = 390,000). AID 504339; note: potency is the fitted concentration of half-maximal effect; % is set by controls: 0 for no effect and ±100 for the full control effect; nearly all actives have a fitted effect of over 50% in size
Starred values were filed as active, the others as inactive; ? = inconclusive; / = not tested or not shown; [ ] = remark or other dose. Compounds with a hit are over-represented: about 11% of the library has one in this group of screens. Unless noted, calls come from the whole dose curve; as a rule, active = well fitted inhibition curve with a large enough effect; inconclusive = small, poorly fitted or top-dose-only effect; inactive = no such curve, though single readings can be large or run the other way.

SMILES	HP1b binding inh	G9a block	BAZ2B inh	PI5P4K alpha inh	L3MBTL1 inh	JMJD2A Tudor inh
CCn1cc(S(=O)(=O)c2ccc(Cl)cc2)c(=O)c2cc(F)c(N3CCOCC3)cc21	26%	1%[59 µM]	3%	/	/	-2%
CCN1CCN(CCC(=O)Nc2ccccc2OC)CC1	2%	12%[59 µM]	2%	/	3%	-12%
CCOC(=O)C(CCc1ccccc1)NC(C)C(=O)N1CCCC1C(=O)O (stereo unspecified)	/	-29%[2.33 µM]	/	/	/	/
O=C(O)C(Cc1ccccc1)n1c(=S)[nH]c2ccccc2c1=O (stereo unspecified)	48%	?	-10%	0	4%	14µM*
Cc1noc(C)c1S(=O)(=O)Nc1ccccc1Oc1ccccc1	27%	/	13%	0	10%	-5%
CCOCCCN(Cc1ccco1)S(=O)(=O)c1cc2c(cc1Cl)NC(=O)CO2	13%[57 µM]	-6%[59 µM]	-12%	/	/	-27%
COc1cc(Br)c(C2CC(=O)Nc3cc(OC)c(OC)c(OC)c32)cc1OC (stereo unspecified)	14%	-27%[59 µM]	-8%	/	/	-21%
CCOC(=O)c1c(C)[nH]c(C)c1S(=O)(=O)N1CCC(C(=O)Nc2ccc(OC)c(OC)c2)CC1	-15%	-26%[59 µM]	-1%	/	/	-11%
C=CCN1C(=O)C(CC(C)C)NC1=S (stereo unspecified)	/	3%[12.7 µM]	/	/	/	/
Cc1ccc([C@@H]2[C@@H]3C(=O)N(C)C(=O)[C@@H]3[C@]3(C)C(=O)N(CCO)CC(=O)N23)o1	34%	45µM*	-17%	4	-3%	-12%
O=C(CC1N=C2c3ccccc3N=C(SCC(=O)Nc3ccccc3F)N2C1=O)NCc1cccs1 (stereo unspecified)	-4%	14µM*	?	/	/	-26%
Cn1cccc1CC(=O)NNC(=S)NC(=O)c1ccccc1Br	-5%	18µM*	0%	?	-1%	-22%
COc1ccc(-c2csc(Nc3ncccc3C)n2)cc1OC	-4%	?	?	-5	/	?
CC(C)c1ccc(/C=C/c2[nH]c(=O)[nH]c(=O)c2[N+](=O)[O-])cc1	12%	?	-30%	-57*	0%	-2%
CCN1CCN(C(=O)c2ccc3c(c2)N(Cc2ccc(C)cc2)CCS3)CC1	-6%[57 µM]	79µM*	-28%[57.1 µM]	-2	/	-36%
CCOC(=O)N1CCN(Cc2cc(Cl)c3cccnc3c2O)CC1	6%	/	10µM*	0	-89%	22µM*
CCN(CC)c1ncnc2sc(C(=O)N3CCN(c4ccc(OC)cc4)CC3)c(C)c12	-8%	14µM*	-2%	1	5%	?
CCc1nnc(NC2=NCCC2)s1	17%	?	?	11	/	71µM*
Cc1ccc(-n2c(=O)cc(N3CCN(C(=O)c4ccco4)CC3)[nH]c2=O)cc1	12%	45µM*	8%	-8	4%	-16%
CCOc1ccc(N2C(=O)CC(NCCc3ccncc3)C2=O)cc1 (stereo unspecified)	27%	3%[59 µM]	13%	/	4%	?
CCOC(=O)C1CCN(S(=O)(=O)CCNC(=O)c2ccc3c(c2)OCO3)CC1	42%	-2%[0.501 µM]	-1%	8	2%	0%
Cc1ccc(CNC(=O)CCc2c(C)nc3c4c(C)cc(C)nc4nn3c2C)cc1	43%	11%[59 µM]	-28%	/	/	-9%
NNC(=O)CN1CCCc2ccccc21	-12%	3%	-19%	-15	-10%	3%[11.4 µM]
COc1ccc(NC(=O)CCS(=O)(=O)c2ccc3c(c2)n(C)c(=O)c(=O)n3C)cc1Cl	30%	2%[59 µM]	-2%	/	/	-2%
O=C(NCC(c1ccco1)S(=O)(=O)c1cccs1)c1c(F)cccc1F (stereo unspecified)	-2%	0%[59 µM]	-5%	/	/	-7%
SMILES	HP1b binding inh	G9a block	BAZ2B inh	PI5P4K alpha inh	L3MBTL1 inh	JMJD2A Tudor inh
Cc1nn(-c2ccccc2)c(OC(=O)C(C)C)c1Sc1ccc(Cl)cc1	4%	4.5µM*	-3%	/	/	-33%
Cc1ccccc1/C=C(\C#N)c1nc(-c2ccc(Cl)cc2)cs1	111%	133%[59 µM]	49%	/	/	71%
O=C(O)CN1C(=O)/C(=C\C(Br)=C\c2ccccc2)SC1=S	?	41%[0.501 µM]	45µM*	-28	/	?
OC[C@@H](O)C(O[C@@H]1O[C@@H](CO)[C@H](O)[C@H](O)[C@H]1O)[C@H](O)[C@@H](O)CO (stereo partly specified)	/	24%[59 µM]	/	/	/	/
Cc1cccc(OCC(=O)NC(=S)N2CCCc3ccccc32)c1	?	11µM*	45µM*	/	-24%	50µM*
CCN1CCN(C(c2ccc(SC)cc2)c2c(O)cc(C)n(CCOC)c2=O)CC1 (stereo unspecified)	9%[57 µM]	?	-2%	/	/	?
Clc1ccc(N/N=C/c2cccnc2)cc1	3%	4µM*	?	1	-4%	?
COC(=O)c1cc(=O)nc2sc(-c3ccc(F)cc3)nn12	?	4µM*	5%	/	2%	-35%
CCOCCCNCc1c(Cl)cccc1Cl	?	?	?	-6	14%	5µM*
Cc1c(C(=O)NCc2cccnc2)sc2nc(-c3ccccc3)cn12	39%	-4%	-3%	-1	-2%	-10%
Cc1c(C(=O)O)sc2nc(SCC(=O)Nc3ccc(S(=O)(=O)NC(C)(C)C)cc3)[nH]c(=O)c12	26%	-45%	/	-86*	/	-6%
O=C(Nc1nc2ccccc2s1)c1cnccn1	26%	3.5µM*	7%	/	/	-33%
S=C(NNC(=S)Nc1ccccc1)Nc1ccccc1	?	0.35µM*	-35%	-20	/	-33%
COc1ccc(C(=O)NN2CC(O)=C(c3nc4ccccc4n3C)C2=N)cc1OC	23%	15%	-8%	1	5%	4.5µM*
O=C1c2ccccc2C(=O)N1c1cccc(=O)[nH]1	/	/	/	/	/	-11%
COc1ccccc1/C=C/C(=O)NC(=S)Nc1ccccn1	46%	7%	-31%	-12	-9%	-24%
COc1ncc2nc(-c3ccc(Cl)cc3)c(=O)n(Cc3cccs3)c2n1	/	-11%[0.501 µM]	/	/	/	/
COc1ccc(CNc2ncnc3c2[nH]c2cc(OC)c(OC)cc23)cc1	2%	-9%[59 µM]	?	-1	-3%	?
O=C(NCCC(=O)N1CCN(c2ccccc2F)CC1)c1ccco1	-1%	1%[0.501 µM]	-2%	-5	-3%	-4%
CC(C)CN(C[C@@H](OP(=O)(O)O)[C@H](Cc1ccccc1)NC(=O)O[C@@H]1CCOC1)S(=O)(=O)c1ccc(N)cc1	/	15%[12.7 µM]	/	/	/	/
CCn1c(COc2ccc3c(c2)OCO3)nnc1SCC(=O)c1ccc(Cl)cc1	18%	50µM*	-1%	-2	/	-10%

Screens: PubChem, National Center for Advancing Translational Sciences (NCATS)
